Compounds with a hit are over-represented: about 2.5% of the library has one in this group of screens.
Env fusion inh – inhibitors of HIV-1 Env-driven cell-cell fusion, primary screen, HeLa-JRFL effector, CEM21 target cells, luciferase. inhibition, % at 12.3 µM. 360,000 compounds, 1.1% hits;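 active means mean replicate inhibition score of at least 50 and every replicate individually at or above 50; inconclusive means only one of the two criteria met; inactive means mean below 50 and not all replicates reaching 50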;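 further: 0% = plate neutral controls and 100% = maraviroc near 300 nM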
CFTR F508del cor – F508del CFTR correction, initial screen, CFBE line, single point; CFBE cells, YFP halide quenching; stimulated with forskolin plus potentiator P3; % fluorescence drop versus neutral controls; AID 720511, 2013; 350,000 compounds, 0.36% hits; activity (quench increase), % at 7.58 µM;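 active means mean added fluorescence quench of at least 8% versus neutral control, with both replicates also reaching 8%; inconclusive means only one of the mean or replicate conditions met; inactive means mean below 8% and not both replicates reaching 8%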;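 further: cells transiently co-express mutant CFTR-F508del with the halide-sensitive YFP; corrector assay measuring rescue of mutant channel to the surface after 24 h compound exposure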
EWS-Fli inh – EWS/Fli-driven NR0B1 reporter inhibitors, primary screen, A673 cells, NR0B1 luciferase, luminescence, MLPCN library; viability-normalised; inhibition, % at 12.6 µM; 350,000 compounds, 0.67% hits;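 active means mean inhibition of at least 50% after viability correction, with every replicate also passing that limit; inconclusive means mean reaches 50% but only one of two replicates passes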;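 further: firefly luciferase signal divided by Alamar Blue viability fluorescence both relative to DMSO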
FXN GAA850 act – FXN promoter activators, primary screen, cell-based, luciferase luminescence, HEK293 lucGAA850; HEK293 lucGAA850 FXN promoter luciferase reporter, 24 h; percent of 10 µM SAHA response; activation, % at 6 µM; 360,000 compounds, 0.56% hits;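 active means activation above the average of all compounds screened plus 3 SD, cutoff fixed separately per campaign, cut at about 7.5% in these data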;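 further: 0% = DMSO wells and 100% = 10 µM SAHA wells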
PAX8 inh HTS – inhibitors of PAX8-driven TPO luciferase reporter, primary screen, RMG-I cells, single concentration; SteadyGlo, 24 h; inhibition, % at 12.6 µM; 360,000 compounds, 1.2% hits; AID 652154, 2013;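 active means mean replicate inhibition at least 60% with every replicate also reaching 60%; inconclusive means only one of the two criteria is met; inactive means mean below 60% and not all replicates reaching 60%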;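 further: luciferase light reporting Pax8 driven TPO promoter activity; plate controls were median of neutral control wells for no effect and mitoxantrone controls for full effect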
DNA binding – DNA binders by acridine orange displacement, dose response, counter-screen for EWS/Fli inhibitor project, biochemical, fluorescence polarization, cherry-pick. shares compounds with EWS-Fli inh. salmon sperm DNA acridine orange fluorescence polarization. AC35, µM (doses to about 68 µM), without a hit: at the highest dose activity change, negative = DNA binding. 640 compounds, 2% hits;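 active means fitted curve reaches a 35% signal fall AC35 below twice the sample's top valid tested dose, actives reach about 48 µM in these data; inactive means the rest, including activity in the rising direction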;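 further: lower polarization ratio signals compound binding to DNA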
Numbers without * were called inactive; u = inconclusive; x = no result given; ! = repeats disagree; [ ] = another dose, or the depositor's remark.

SMILES	Env fusion inh	CFTR F508del cor	EWS-Fli inh	FXN GAA850 act	PAX8 inh HTS	DNA binding
O=C1[C@H](Cc2ccccc2)NCC=CC[C@@H](c2ccc(Cl)cc2)N1Cc1ccc(Cl)cc1	15	1	1	-2	-7	x
COC(=O)C[C@@H]1CC[C@@H]2[C@@H](COc3ccc(NC(=O)Cc4cccs4)cc3C(=O)N2C)O1	6[16.7 µM]	x	65*	x	6	-20%
O=C(CN1C(=O)c2ccccc2S1(=O)=O)c1ccc(F)cc1	u	5	66*	-8	55	-6%
CO[C@@H]1CN(C)C(=O)c2ccc(NC(C)=O)cc2OC[C@H](C)N(C(=O)c2ccc(F)cc2)C[C@@H]1C	-2[16.7 µM]	-3	-1	x	12	x
CCCCCCCCNC(C)C(O)c1ccc(SC(C)C)cc1 (centres undefined)	-6	-3	59*	-1	-6	-7%
Nc1ccc(Oc2cccc(Oc3ccc(N)cc3)c2)cc1	31	-4	78*	-15	13	3%
CCCNC(=O)N(C)C[C@H]1Oc2cc(-c3cncnc3)ccc2S(=O)(=O)N([C@H](C)CO)C[C@@H]1C	x	-1	0	x	-20	x
O=C(C[C@H]1CC[C@@H](NC(=O)Nc2ccccc2F)[C@H](CO)O1)NCc1ccc(F)cc1	x	2	6	x	x	x
COc1cc(/C=N/NC(=O)c2csc3c2CCCC3)cc(OC)c1O	7	x	85*	1	-6	-7%
COC(=O)C[C@H]1CC[C@@H](NC(=O)Nc2ccc(C(F)(F)F)cc2)[C@H](CO)O1	15[16.7 µM]	-3	69*	x	4	-17%
CCCCNC(=O)C(c1ccc(OCC(=O)OC)c(C(=O)OC)c1)N(CCOC)C(=O)CCCCCN1C(=O)NC(c2ccc(-c3ccccc3)cc2)C(C(=O)OCc2ccccc2)=C1C (centres undefined)	-27	0	59*	x	37	-4%
O=C(CC1C(=O)NCCN1C(=O)Nc1ccccc1)Nc1ccc(F)cc1 (centres undefined)	-1	0	-8	2	6	x
COC(=O)c1cnn(-c2nc(OC)cc(OC)n2)c1C	-35	x	-9	0	-13	x
N#Cc1cccc(-c2ccc(C3[C@@H]4CN(C(=O)Cc5ccncc5)C[C@H]3N4)cc2)c1 (some centres undefined)	x	2	78*!	x	-4	-4%
Cc1ccc(NC(=O)CCNS(=O)(=O)c2cc(Br)cnc2N)cc1Cl	32	x	x	3	26	x
N=c1ccn2c(n1)O[C@H]1[C@H](O)[C@@H](CO)O[C@H]12	24	5	53*	-3	49	-18%
CO[C@@H]1CN(C)C(=O)c2cc(NC(=O)c3nc4ccccc4s3)ccc2OC[C@@H](C)N(Cc2cccnc2)C[C@@H]1C	x	-2	-3	x	48	x
O=C(c1cccc(S(=O)(=O)NCc2ccccc2)c1)N1CCN(c2ccccc2)CC1	15	-1	52*	-5	30	-8%
COc1ccc(S(=O)(=O)N(C)C[C@H]2Oc3ccc(NC(=O)Nc4ccc(C(F)(F)F)cc4)cc3CC(=O)N([C@@H](C)CO)C[C@H]2C)cc1	-8[16.7 µM]	-1	-19	x	18	x
CCOC1=C2CN(S(=O)(=O)c3ccc(C)cc3)[C@H](c3ccccc3)C[C@@H]2N(S(=O)(=O)c2ccccc2)[C@H](c2ccccc2)C1	x	0	7	x	-14	x
CCS(=O)(=O)N1Cc2ccccc2CC1C(=O)Nc1nnc(SCc2ccc(C#N)cc2)s1 (centres undefined)	-10	x	66*	3	-11	-1%
CC(=O)N(C)C[C@H]1Oc2cc(C#Cc3ccc(F)cc3)ccc2S(=O)(=O)N([C@@H](C)CO)C[C@H]1C	x	1	0	x	2	x
COc1ccccc1S(=O)(=O)N[C@@H]1CC[C@@H](CCNC(=O)C2CCC2)O[C@H]1CO	-1[16.7 µM]	2	7	x	-24	x
Cc1csc(NC(=O)c2cc3c(s2)-c2ccccc2OC3)n1	-14	2	-38	2	-85	x
C[C@@H]1CN([C@H](C)CO)C(=O)c2cc(C#CCc3ccccc3)cnc2O[C@@H]1CN(C)Cc1cccc(F)c1	x	2	56*	x	x	-7%
SMILES	Env fusion inh	CFTR F508del cor	EWS-Fli inh	FXN GAA850 act	PAX8 inh HTS	DNA binding
O=C(CNC(c1ccccc1)c1ccccc1)Nc1ccccc1-c1ccccc1	-5	x	54*	-1	8	-11%
CSc1nc(N2CCN(c3ccccc3)CC2)cc(N2CCN(c3ccccc3)CC2)n1	15	-2	-14	2	5	x
COc1ccc(-c2sc3ccccc3c2-c2ccc(OCCN3CCCCC3)cc2)cc1	40	-1	59*	1	-20	-4%
Cc1ccc(S(=O)(=O)Nc2ccc3c(c2)C(=O)N([C@@H](C)CO)C[C@@H](C)[C@@H](CN(C)C(=O)c2ccncc2)OCCCC[C@H](C)O3)cc1	-4[16.7 µM]	5	-3	x	-2	x
CO[C@H]1CN(C)C(=O)c2cc(NC(=O)Nc3cccc(Cl)c3)ccc2OC[C@@H](C)N(C(=O)Nc2c(C)noc2C)C[C@@H]1C	x	1	-8	x	x	x
Fc1cccc(/C=N/Nc2nncc3ccccc23)c1	-158	2	22	0	-29	x
Cc1ccc(-c2ccc([C@H]3[C@@H](CO)N4C(=O)CN(C(=O)c5ccncc5)C[C@H]34)cc2)cc1	x	-5	-30	x	-2	x
Cc1c(Cl)cccc1NC(=O)CCC(=O)N/N=C/c1ccc[nH]1	x	0	58*	-4	-8	-13%
N#C[C@H]1[C@H](c2ccc(C#Cc3ccccc3F)cc2)[C@@H](CO)N1C(=O)C1CCOCC1	18[16.7 µM]	-2	67*	x	75*	-9%
CCS(=O)(=O)N1CC2(C1)[C@H](c1ccccc1)[C@H](CO)N2CC1CCCC1	x	1	2	x	15	x
O=C(c1ccc(F)cc1)N1CC(=O)N2[C@H](C1)[C@@H](c1ccc(C#CC3CCCC3)cc1)[C@@H]2CO	x	0	4	x	x	x
Cc1nc2c(OCc3ccc(F)cc3)cccn2c1N(C)C(=O)CCC1CCCC1	26	2	14	-1	10	x
CC(C)(C)c1ccc(Cn2c(=O)cnc3ccccc32)cc1	39	0	78*	-9	27	-13%
O=c1ccc2ccccc2c2ccccc12	-3	2	63*	x	88*	-12%
CN(C)c1ccc(N=Nc2ccccc2Br)cc1	-153	-1	53*	1	-19	-5%
C[C@H]1CN([C@@H](C)CO)C(=O)c2cc(-c3ccc(F)cc3)cnc2O[C@@H]1CN(C)S(C)(=O)=O	5[16.7 µM]	1	-1	x	x	x
O=c1[nH]c(=O)n([C@H]2C[C@H](O)[C@@H](CO)O2)cc1F	70*	2	64*	-9	17	-5%
COc1ccccc1NC(=O)N1[C@@H]2CNC[C@H]1[C@@H]2c1ccc(-c2ccc(C#N)cc2)cc1	x	-2	54*	x	-5	-16%
COC(=O)c1cccc(NC(=O)Nc2ccc(Cl)c(Cl)c2)c1	x	-2	2	-2	x	x
CC(=NNc1ccc2ccccc2n1)c1ccccn1	110*	4	85*	x	114*	8%
COc1cccc2sc(N)nc12	x	1	-2	4	x	x
